The results in this text go back to PubChem BioAssay AID1310 (The Scripps Research Institute Molecular Screening Center, 2008).

Structures are written as SMILES. The list shows a part of the results. A number with no mark means an inactive call. Active and inactive are the calls of the source.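 How the source made its calls: active means inhibition above the mean of solvent-only control wells plus 3 SD, set per campaign (cut at about 25% in these data); inactive means the rest.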

The nature of this assay: blockers of IL-6 STAT3 transcription – U3A cells, luciferase, luminescence, triplicate, counter-screen for STAT1 inhibitor project (AID 1310).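 Further: 0% = IL-6 plus DMSO and 100% = IL-6 plus nifuroxazide control.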 To be noted: IL-6 STAT3 luciferase reporter, at 5.7 µM, stronger effect = higher value, cells lacking STAT1.
One may read the inhibition as the change of the read-out against control, counted positive when it falls. As for `COc1ccc(C(=O)Nc2ccccc2C(=O)N/N=C/c2ccccc2OC)cc1`, the inhibition is -7.2%.
For the molecule `COc1ccc(C2CC(c3cccs3)=NN2c2nc(C)c(C(C)=O)s2)cc1OC` (stereo not given), the inhibition was 13.4%.
To `CCOC(=O)N1CCN(C(=O)C2CCN(c3ncnc4c3sc3cccc(F)c34)CC2)CC1` belongs 4.65%; to `O=C(CCl)N(Cc1cccc([N+](=O)[O-])c1)c1cccc(Cl)c1`, 47% (active); to `CCOC(=O)N1CCN(C(=O)CSc2nnc(-c3c[nH]c4ccccc34)n2CCOC)CC1`, -4.2%.
The same measure for `Cc1ccc(C2=Nc3c(ccc4ccccc34)C(c3ccncc3)=NN2)cc1`: -38.9%.
The same measure for `C[C@@H]1C[C@@H]2O[C@H]2/C=C\C=C\C(=O)Cc2c(Cl)c(O)cc(O)c2C(=O)O1`: 70% (active); for `CCOC(=O)C(=CNc1cccc(C)n1)C(=O)OCC`: 9.3%; for `NS(=O)(=O)c1cccc(NC(=O)CSc2nc3ccccc3n2-c2ccccc2)c1`: -2.95%.
On to `COC(=O)C1=CN(Cc2ccc(OC)c(OC)c2)C=C(C(=O)OC)C1c1cccs1`, for which the inhibition is -3.35%.
